Screens from PubChem BioAssay.
NPC1 prom act: qHTS Assay for NPC1 Promoter Activators | Huh7 NPC1 promoter luciferase reporter, 24 h | Potency, µM (doses to about 9.22 µM), without a hit: at the highest dose activation, most hits filed as activators | actives 2.4% (n = 320,000) | AID 485313, 2010; note: % of control where 0% means no effect; nearly all actives have a fitted effect of over 60% in size
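Huh7 cells stably carrying NPC1 promoter–luciferase, plated in Opti-MEM with 10% FBS for 2 h, were exposed to compound in DMSO for 24 h at 37 °C; luciferase reagent was added for 10 min and luminescence read.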
SMN2 splice enh: qHTS Assay for Enhancers of SMN2 Splice Variant Expression. HEK293 SMN2-luciferase splicing reporter, luminescence, 30-36 h. actives 2.8% (n = 210,000). Potency, µM (doses to about 46.1 µM), inactives show at the top dose activity change, positive = activation, actives largely listed as activators; note: % of control where 0% means no effect; nearly all actives have a fitted effect of over 55% in size
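HEK293 cells carry an SMN2 […]–luciferase reporter in which exon 7 inclusion puts luciferase in frame. Cells were plated 10-12 h before compound addition, then incubated 30-36 h at 37C. ONE-Glo luminescence was read; sodium butyrate at 4.5 mM final served as control.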
FLuc counter: qHTS profiling assay for firefly luciferase inhibitor/activator using purifed enzyme and Km concentrations of substrates (counterscreen for miR-21 project); purified FLuc, Km substrates, luminescence inhibition; AID 588342, 2011; Luciferin 4-monooxygenase (Photinus pyralis), P08659; Potency, µM (series often up to 57.5 µM), without a hit: at the top dose activity change, negative = inhibition, hits mostly inhibitors; actives 6.9% (n = 360,000);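 note: plate controls were vehicle for no effect and reference inhibitor for full effect; nearly all actives have a fitted effect of over 55% in size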
Target sequence (P08659 whole entry, looked up): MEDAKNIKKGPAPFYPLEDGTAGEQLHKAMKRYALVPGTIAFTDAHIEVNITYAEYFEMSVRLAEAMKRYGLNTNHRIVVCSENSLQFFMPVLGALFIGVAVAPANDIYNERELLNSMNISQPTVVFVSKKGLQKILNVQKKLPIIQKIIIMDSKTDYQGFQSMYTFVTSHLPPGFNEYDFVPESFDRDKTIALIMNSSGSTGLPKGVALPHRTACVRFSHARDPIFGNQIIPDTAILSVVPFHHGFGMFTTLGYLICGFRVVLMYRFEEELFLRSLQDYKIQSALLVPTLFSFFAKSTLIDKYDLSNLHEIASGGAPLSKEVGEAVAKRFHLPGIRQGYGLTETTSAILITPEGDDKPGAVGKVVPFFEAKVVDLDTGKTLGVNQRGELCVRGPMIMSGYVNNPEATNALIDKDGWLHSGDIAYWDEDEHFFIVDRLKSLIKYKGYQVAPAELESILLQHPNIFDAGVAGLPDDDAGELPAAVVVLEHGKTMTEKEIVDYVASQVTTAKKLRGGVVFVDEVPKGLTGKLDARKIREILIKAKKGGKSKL
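Purified P. pyralis luciferase (10nM final) with 10uM D-luciferin and 10uM ATP (Km levels) in 50mM Tris acetate pH 7.5, 10mM Mg acetate, 0.01% Tween-20, 0.05% BSA; qHTS 6-point titration, ~60 µM downward; luminescence read.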
ELG1 repair inh: qHTS screen for small molecules that inhibit ELG1-dependent DNA repair in human embryonic kidney (HEK293T) cells expressing luciferase-tagged ELG1. HEK293T ELG1-luciferase reporter, luminescence, 16 h; DNA damage induced by 5-fluorouridine. Potency, µM (doses to about 46.1 µM), for inactives: at the highest dose activity change, negative = inhibition, most hits filed as inhibitors. actives 2.3% (n = 330,000); note: % is set by controls: 0 for no effect and ±100 for the full control effect; nearly all actives have a fitted effect of over 55% in size
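5-Fluorouridine DNA damage + compound/DMSO, 2,000 cells/well, 16 h, 37 °C/5% CO2. ONE-Glo, 30 min RT, luminescence. Readout = decrease in reporter signal.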
ELG1 genotox: qHTS screen for small molecules that induce genotoxicity in human embryonic kidney (HEK293T) cells expressing luciferase-tagged ELG1. AID 504466, 2011. Potency, µM (titrated, usually from 46 µM), without a hit: top-dose activity change, positive = activation, hits mostly activators. actives 1.3% (n = 330,000). HEK293T ELG1-luciferase reporter, luminescence, 16 h; note: % of control where 0% means no effect; nearly all actives have a fitted effect of over 60% in size
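Step 1: seed 2,000 HEK293T ELG1-luciferase cells per well. Step 2: add compound or DMSO, incubate 16 hr at 37 °C. Step 3: ONE-Glo, 30 min at room temperature, read luminescence.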
Rab9 prom act: qHTS Assay for Rab9 Promoter Activators. actives 2.8% (n = 320,000). Potency, µM (top dose mostly 9.22 µM), inactives show top-dose activation, negative = inhibition, actives largely listed as activators. Huh7 Rab9 promoter-luciferase reporter, luminescence, 24 h. AID 485297, 2010; note: % of control where 0% means no effect; nearly all actives have a fitted effect of over 60% in size
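Promoter activation is measured as luciferase luminescence in Huh7 cells stably transfected with a Rab9 promoter–luciferase construct, following 24 h compound exposure at 37 °C and 10 min reagent incubation at ambient temperature.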
Numbers without * were called inactive; ? = inconclusive; . = not tested or not shown; [ ] = remark or other dose. This is a sample that favours compounds with a hit; in the whole collection about 9.2% have one here. Calls come from the whole dose curve; as a rule, active = well fitted curve in the direction sought with a large enough effect; inconclusive = small, poorly fitted or top-dose-only effect, or another doubt; inactive = no such curve, though single readings can be large; an effect the other way counts as inactive or inconclusive. Potency is the fitted concentration of half-maximal effect.

SMILES	NPC1 prom act	SMN2 splice enh	FLuc counter	ELG1 repair inh	ELG1 genotox	Rab9 prom act
CCOc1ccc(Oc2ccccc2NC(=O)CN2C(=O)NC3(CCCC3)C2=O)cc1	-4%	.	5%	12%	-3%	-5%
Cc1ccc(OC(C)C(=O)N2CC(=O)Nc3ccccc32)cc1 (configuration not stated)	-3%	.	0%	18µM*	0%	1%
COCCCN(C(=S)Nc1c(C)cc(C)cc1C)C(C)c1ccccn1 (configuration not stated)	-5%	7%	-1%	-8%	-2%	-1%
COc1cccc(CNC(=O)c2cnc3sc(N4CCCC4)nn3c2=O)c1OC	.	.	-1%	.	.	.
O=C(NCCO)c1cc2c(s1)CCC2	-6%	17%	0%	13%	-1%	-10%
C/C(=N\Nc1ccc(C)c(Cl)c1)c1cccnc1	?	.	15µM*	?	17%	?
CCOC(=O)CC(=O)COc1nc2cc3c(nc2o1)CCCC3	-3%	.	13µM*	?	?	18%
COc1ccc(/C=N/NC(=O)c2cc(-c3cccnc3)nc3ccccc23)c(OC)c1	1%	-27%	-14%	4%	0%	-6%
COc1ccccc1NC(=O)c1cc(C(=O)Nc2ccccc2OC)cc([N+](=O)[O-])c1	-2%	.	-1%	-5%	1%	-3%
CC(C)C(=O)c1cc2c(cc1NC(=O)Nc1cccc3ccccc13)OCCO2	8%	9%	-2%	23µM*	0%	-3%
COc1ccc(C(C(=O)NC2CCCC2)N(C(=O)Cc2cccs2)C2CC2)cc1OC (configuration not stated)	-10%	.	3%	10%	11%	2%
Cc1ccc2cc3cc(C(=O)NC4CCCCC4)oc3nc2c1	?	.	?	?	-4%	?
COC(=O)c1cc(C(=O)OCC(=O)NNC(=O)c2cccs2)cc([N+](=O)[O-])c1	-1%	.	1%	-2%	2%	1%
CCc1ccc(CNC(=O)CN2C(=O)c3cccnc3Oc3ccc(C)cc32)cc1	.	.	-11%	.	.	.
COc1ccc(C(=O)C(OC(=O)c2ccccc2Cl)c2ccccc2)cc1 (configuration not stated)	?	65%	13µM*	?	?	4µM*
Cc1cnc(NC(=O)c2cccs2)s1	?	.	11µM*	?	?	1.4µM*
COc1ccc(/C=N/NC(=O)C(=O)/C=C2\NC3(CCCC3)Cc3ccccc32)cc1	-2%	-15%	-11%	23µM*	-8%	0%
Clc1cccc(N2CCN(c3ncnc4c3nc3n4CCCC3)CC2)c1	.	?	19µM*	.	.	.
Cc1nccc(-c2ccc3c(c2)OCO3)n1	0%	7%	-1%	-5%	7%	3%
CCOC(=O)CSc1nc(-c2ccncc2)ccc1C#N	1.3µM*	1.1µM*	?	?	?	0.4µM*
CN(C)CCNC(=O)c1ccccc1-c1cc2ccccc2c(=O)o1	-1%	.	-1%	1%	0%	1%
COc1cccc(C(=O)N2CCn3c2nc2ccccc23)c1	19%	25%	?	?	12%	14%
Cc1nc(Nc2nc(CSc3nc4ccccc4[nH]3)cc(=O)[nH]2)nc2ccccc12	-2%	-52%	-16%	13µM*	-14%	0%
Cc1cccc(CSc2nnc(-c3cccs3)n2Cc2ccco2)c1	-2%	-5%	-3%	-9%	-11%	-6%
O=C(/C=C/c1ccccc1O)c1ccc(Cl)cc1	-1%	.	3.4µM*	13%	10%	25%
SMILES	NPC1 prom act	SMN2 splice enh	FLuc counter	ELG1 repair inh	ELG1 genotox	Rab9 prom act
CCOC(=O)c1ccc(NC(=O)Nc2ccc(F)cc2)cc1	20%	4%	11µM*	?	10%	18%
Cc1nc2ccc(NC(=O)c3ccc4ccccc4n3)cc2s1	2.8µM*	35µM*	6µM*	?	?	3.5µM*
NS(=O)(=O)c1cccc(NC(=O)COC(=O)CCN2C(=O)c3ccccc3C2=O)c1	0%	.	1%	15%	-3%	-5%
Cc1ccc(N=C2NC(=O)/C(=C\c3cccs3)S2)cc1C	13%	3.5µM*	?	?	14%	23%
Cc1ccc(-n2cc(C(=O)O)c(=O)cc2C)c(C)c1	-18%	9%	0%	0%	-19%	-1%
CC(=O)COc1ccc2cc(-c3ccccc3)c(=O)oc2c1	1.1µM*	.	?	?	?	1µM*
COc1ccc(C)cc1CN1C(=O)c2ccccc2C1=O	3%	.	3%	-7%	-6%	6%
CCOc1ccccc1NC(=O)C1=C(C)Nc2ncnn2C1c1sccc1C (configuration not stated)	.	.	-13%	.	.	.
O=C(C[C@H]1C/C=C\CC[C@H](Cc2ccc(F)cc2)C(=O)O[C@@H](c2ccccc2)CNC1=O)N[C@@H](CO)Cc1ccccc1	.	.	.	9.2µM*	-6%	.
COc1ccc2ccccc2c1/C=N/NC(=O)c1ccccc1F	2%	.	21µM*	6%	0%	-2%
COc1ccc(-n2c(C(C)n3nc(C)c([N+](=O)[O-])c3C)n[nH]c2=S)cc1 (configuration not stated)	-2%	20%	-4%	?	-1%	12%
O=[N+]([O-])c1ccc(NS(=O)(=O)c2cccc3cccnc23)cc1	-2%	.	-1%	-4%	1%	7%
NCC1CC2c3ccccc3C1c1ccccc12 (configuration not stated)	1%	.	-1%	-6%	-4%	-2%[1.84 µM]
COc1cc(SC)ccc1C(=O)NNC(=O)c1cc(C)oc1C	3.2µM*	.	1.9µM*	?	?	1.3µM*
O=C(c1cc(-c2cccs2)nn1-c1ccccc1)N1CCN(S(=O)(=O)c2ccccc2)CC1	-11%	.	4%	-9%	-4%	-1%
CCN(CC)c1ccc(NC(=O)Nc2ccccc2)cc1	0.89µM*	.	0.95µM*	?	10µM*	3.2µM*
Cc1cc(C)cc(C(=O)Nc2cc3c4c(c2)CC(=O)N4CCC3)c1	-6%	.	7%	?	3%	-4%
CCOc1ccccc1CNC(=O)c1cccc(NC(=O)c2nsc3ccccc23)c1	.	.	6µM*	.	.	.
Cc1cccc(-c2[nH]c(C(C)(C)C)nc2-c2ccc3nccnc3c2)n1	-11%[46.1 µM]	.	.	.	.	-22%[46.1 µM]
COC(=O)c1ccc2[nH]c(C)cc(=O)c2c1	-3%	-11%	4%	11%	-3%	-3%
